Rab9 prom act = qHTS Assay for Rab9 Promoter Activators | Huh7 Rab9 promoter-luciferase reporter, luminescence, 24 h | Potency, µM (highest dose often 9.22 µM), hits mostly activators | 2.8% of 320,000 active; further: nearly all actives have a fitted effect of over 60% in size
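Measured in stably transfected Huh7 cells bearing a Rab9 promoter–luciferase construct: 24 h compound treatment at 37 °C, followed by luminescence detection.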
SMN2 splice up = qHTS Assay for Enhancers of SMN2 Splice Variant Expression | Potency, µM (highest dose often 46.1 µM), actives largely listed as activators | 2.8% of 210,000 active | HEK293 SMN2-luciferase splicing reporter, luminescence, 30-36 h | AID 1458, 2008; further: nearly all actives have a fitted effect of over 55% in size
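HEK293 cells carry an SMN2 […]–luciferase reporter in which exon 7 inclusion puts luciferase in frame. Cells were plated 10-12 h before compound addition, then incubated 30-36 h at 37C. ONE-Glo luminescence was read; sodium butyrate at 4.5 mM final served as control.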
ELG1 DNA repair = qHTS screen for small molecules that inhibit ELG1-dependent DNA repair in human embryonic kidney (HEK293T) cells expressing luciferase-tagged ELG1; HEK293T ELG1-luciferase reporter, luminescence, 16 h; DNA damage induced by 5-fluorouridine; Potency, µM (series often up to 46.1 µM), hits mostly inhibitors; 2.3% of 330,000 active; further: nearly all actives have a fitted effect of over 55% in size
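Quantitative HTS, concentration-response format. 2,000 cells/well co-treated with 5-fluorouridine and compound, 16 hr in 5% CO2 at 37 °C; ONE-Glo luminescence read after 30 min.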
NPC1 prom act = qHTS Assay for NPC1 Promoter Activators; Huh7 NPC1 promoter luciferase reporter, 24 h; Potency, µM (series often up to 9.22 µM), most hits filed as activators; 2.4% of 320,000 active; AID 485313, 2010; further: nearly all actives have a fitted effect of over 60% in size
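Huh7 reporter cells (NPC1 promoter driving luciferase) are dosed with compound for 24 h at 37 °C, 5% CO2; luciferase detection reagent is then added and luminescence measured after 10 min at ambient temperature.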
FLuc modulator = qHTS profiling assay for firefly luciferase inhibitor/activator using purifed enzyme and Km concentrations of substrates (counterscreen for miR-21 project). Luciferin 4-monooxygenase (Photinus pyralis), P08659. purified FLuc, Km substrates, luminescence inhibition. Potency, µM (doses to about 57.5 µM), usual class: inhibitors. 6.9% of 360,000 active; further: nearly all actives have a fitted effect of over 55% in size
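Biochemical qHTS of compounds, final roughly 60 µM downward over six points, against 10 nM purified firefly luciferase using Km concentrations of substrates (10 uM D-luciferin, 10 uM ATP) in Tris acetate pH 7.5 buffer; luminescence output.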
ELG1 genotox = qHTS screen for small molecules that induce genotoxicity in human embryonic kidney (HEK293T) cells expressing luciferase-tagged ELG1 | HEK293T ELG1-luciferase reporter, luminescence, 16 h | Potency, µM (series often up to 46 µM), hits mostly activators | 1.3% of 330,000 active; further: nearly all actives have a fitted effect of over 60% in size
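Cells (2,000/well) expressing the ELG1-luciferase fusion are dosed by pin tool and kept 16 hr at 37 °C, 5% CO2. Signal comes from ONE-Glo luciferase reagent after 30 min at room temperature.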
ELG1 FLuc counter = qHTS screen for small molecules that inhibit ELG1-dependent DNA repair: Hit Confirmation in Cell-Based Luciferin Assay | shares compounds with ELG1 DNA repair | cell-free firefly luciferase luminescence counter-screen, ViewLux | Potency, µM (titrated, usually from 46.1 µM), hits mostly inhibitors | 3% of 350 active | AID 624247, 2012
ELG1 Luc conf = HTS assay for small molecules that inhibit ELG1-dependent DNA repair in human embryonic kidney (HEK293T) cells expressing luciferase-tagged ELG1: Hit Confirmation. shares compounds with ELG1 DNA repair. HEK293T ELG1-luciferase levels, luminescence; cells co-treated with 5-fluorouridine. Potency, µM (highest dose often 46.1 µM), hits mostly inhibitors. 68% of 670 active; further: nearly all actives have a fitted effect of over 55% in size
ELG1-Luc MMS = confirmation of human ELG1 repair inhibitors, MMS stimulated; shares compounds with ELG1 DNA repair; HEK293T luciferase-tagged ELG1 level, MMS stimulated; Potency, µM (doses to about 46.1 µM), hits mostly inhibitors; 53% of 670 active; further: nearly all actives have a fitted effect of over 60% in size
ELG1 5FU viab = qHTS screen for small molecules that inhibit ELG1-dependent DNA repair: Hit Confirmation with 5FU Viability; cell viability with 5-FU, ELG1-dependent repair; Potency, µM (highest dose often 46.1 µM), most hits filed as cytotoxic; shares compounds with ELG1 DNA repair; 670 tested, under 10 active;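 further: ELG1-luc HEK293T cells cotreated with 5-fluorouridine at 10 µM final; viability measured 16 h after compound addition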
ELG1 MMS cell = qHTS screen for small molecules that inhibit ELG1-dependent DNA repair: Hit Confirmation with MMS Viability; shares compounds with ELG1 DNA repair; Cell viability with MMS, ELG1-dependent DNA repair; Potency, µM (series often up to 46.1 µM), actives largely listed as cytotoxic; 33% of 670 active; AID 624251, 2012;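 further: ELG1-luc HEK293T cells co-treated with 10 µM MMS; viability read 16 h after compound addition; nearly all actives have a fitted effect of over 60% in size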
ELG1 unstim viab = qHTS screen for small molecules that inhibit ELG1-dependent DNA repair: Hit Confirmation with Unstimulated Viability Assay. shares compounds with ELG1 DNA repair. 8% of 900 active. cell viability counter-screen, unstimulated, luminescence. Potency, µM (highest dose often 45.9 µM), actives largely listed as cytotoxic. AID 624252, 2012;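 further: compound exposure lasted 16 hours before reading; nearly all actives have a fitted effect of over 55% in size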
FLuc biochem = qHTS screen for small molecules that inhibit ELG1-dependent DNA repair: Hit Confirmation in Biochemical Luciferin Assay; shares compounds with ELG1 DNA repair; purified firefly luciferase, luminescence counter-screen; Potency, µM (titrated, usually from 57.5 µM), most hits filed as inhibitors; 10% of 350 active; AID 624253, 2012
Hits are given with their value; n = inactive; u = inconclusive; x = no result given. The list is not random: actives were taken first. Their share in the collection is about 9.4%. The call rests on the fitted dose curve; in most records, active means well fitted curve in the direction sought with a large enough effect; inconclusive means small, poorly fitted or top-dose-only effect, or another doubt; inactive means no such curve, though single readings can be large; an effect the other way counts as inactive or inconclusive.

SMILES	Rab9 prom act	SMN2 splice up	ELG1 DNA repair	NPC1 prom act	FLuc modulator	ELG1 genotox	ELG1 Luc conf	ELG1-Luc MMS	ELG1 5FU viab	ELG1 MMS cell	ELG1 unstim viab	others
Cc1cc(C(=O)COC(=O)c2ccc(F)cc2)c(C)n1C	x	x	u	x	x	u	x	x	x	x	u
Cc1ccc2nc(-c3ccccc3)cc(C(=O)Nc3cccnc3)c2c1	n	x	n	n	x	n	x	x	x	x	x
COc1cccc(CN(C)C(=O)C(CCSC)NS(=O)(=O)c2ccc3c(c2)OCCO3)c1OC (centres undefined)	n	x	4.61µM	n	n	n	11.2µM	8.88µM	n	u	u
Cc1ccc(C)c(NC(=O)N2CCc3ccccc3C2)c1	u	x	u	n	u	u	x	x	x	x	x
CCOc1ccc(C(=O)NCC2CCCO2)cc1 (centres undefined)	n	u	u	n	u	u	x	x	x	x	x
COC(=O)C1C(=O)C=C(N2CCOCC2)CC1(C)C (centres undefined)	n	n	4.1µM	n	n	n	n	n	n	n	n
Cc1nc(N2CCN(S(=O)(=O)c3ccc(F)cc3)CC2)c2c(C)c(C)sc2n1	n	n	n	n	n	n	n	n	n	n	n	ELG1 FLuc counter=n;FLuc biochem=n
O=C(Nc1ccccc1)c1nc[nH]c1C(=O)NCCNC(=O)c1[nH]cnc1C(=O)Nc1ccccc1	x	x	2.3µM	x	x	n	5µM	4.4µM	n	u	16µM
CC1=CC[C@@]2(CO)COC(c3ccccc3O)C1C2 (some centres undefined)	x	n	x	x	x	x	x	x	x	x	x
CCc1cccc(NC(=O)CSc2ncc3c(n2)-c2cc(Cl)ccc2N(C)S3(=O)=O)c1	x	x	x	x	n	x	x	x	x	x	x
COc1ccc(-c2nn(-c3ccccc3)cc2/C=C/C(=O)N2CCOCC2)cc1OC	n	n	1.5µM	n	24µM	n	1.4µM	n	u	n	u
CN1C(=O)C2(c3ccccc31)N(c1cccc(C(F)(F)F)c1)C(=O)CS2(=O)=O (centres undefined)	x	x	x	x	n	x	x	x	x	x	x
CC1CCC(NC(=O)CN2C(=O)NC(C)(C)C2=O)CC1 (centres undefined)	n	x	n	n	n	0.116µM	x	x	x	x	n	ELG1 FLuc counter=n;FLuc biochem=n
COc1cccc(NC(=S)NC(=O)Cc2ccc(Cl)cc2)c1	n	x	n	n	n	n	x	x	x	x	x
Cc1cc(C)cc(NC(=O)CCc2nc3sc4c(c3c(=O)[nH]2)CCCC4)c1	n	x	n	n	n	0.731µM	x	x	x	x	u	ELG1 FLuc counter=n;FLuc biochem=n
CCN(C(=O)CN(C)S(=O)(=O)c1ccc2c(c1)c(=O)n(C)c(=O)n2C)c1ccc(OC)cc1	x	n	x	x	n	x	x	x	x	x	x
O=C(Nc1ccc(F)cc1)N(Cc1cccs1)Cc1cc2cc3c(cc2[nH]c1=O)OCO3	n	n	18.4µM	n	n	n	8.89µM	28.1µM	n	u	u	ELG1 FLuc counter=u;FLuc biochem=n
Cc1ccccc1NC(=O)CSc1nc2c(oc3ccccc32)c(=O)n1Cc1ccco1	x	n	x	x	n	x	x	x	x	x	x
COc1ccc(S(=O)(=O)NCCc2nnc3ccc(SCC(=O)Nc4nc(C)cs4)nn23)cc1	n	n	n	n	n	n	n	n	n	n	n	ELG1 FLuc counter=n;FLuc biochem=n
CCOC(=O)c1c(C)nc2sc3c(=O)n(-c4ccc(OC)cc4)cnc3c2c1-c1ccc(OC)cc1	n	n	n	n	n	n	1.3µM	n	n	n	n	ELG1 FLuc counter=n;FLuc biochem=n
Cc1ccc(NC(=O)c2nc[nH]c2C(=O)NCCCCNC(=O)c2[nH]cnc2C(=O)Nc2ccc(C)cc2)cc1	x	x	0.73µM	x	x	n	1.3µM	1.8µM	n	u	n	ELG1 FLuc counter=n;FLuc biochem=n
CC1=C(C(=O)OCc2ccc3c(c2)OCO3)C(c2ccc(F)cc2)NC(=O)N1 (centres undefined)	n	n	1.3µM	n	n	n	0.89µM	4.5µM	n	u	u	ELG1 FLuc counter=u;FLuc biochem=n
O=C(Nc1ccccc1N1CCOCC1)c1cnccn1	n	n	n	n	n	n	x	x	x	x	x
O=C(Nc1cccc(NC(=O)c2cccs2)c1)c1ccc(Br)cc1	n	x	u	n	u	n	x	x	x	x	x
N=c1oc2ccc(Br)cc2cc1C(=O)NCc1ccccc1	n	x	n	n	n	n	x	x	x	x	x
O=C(CN1C(=O)c2cccc3cccc1c23)Nc1cccc(F)c1	x	n	x	x	n	x	x	x	x	x	x
CC1CCc2nc(N)c(C#N)c(-c3cccnc3)c2C1 (centres undefined)	n	n	1.16µM	n	n	n	1.58µM	14.1µM	n	22.3µM	n
CCOc1ccc(S(=O)(=O)NCc2cccn2Cc2cccc(C)c2)cc1	x	x	x	x	n	x	x	x	x	x	x

Source: PubChem BioAssay
